High-throughput results as filed in PubChem.
Mtb BioA inh = BioA (M. tuberculosis) enzyme inhibition | purified M. tuberculosis BioA enzyme, plate reader | inhibition, % at 9.99 µM | 360,000 compounds, 0.096% hits | AID 602481; in the data active = inhibition above about 40%
VHR inh abs = inhibitors of human VHR1 phosphatase (DUSP3); 290,000 compounds, 0.52% hits; inhibition, % at 13.3 µM; P51452; recombinant VHR phosphatase, pNPP absorbance; in the data active = inhibition above about 50%
Target sequence (P51452 whole entry, looked up): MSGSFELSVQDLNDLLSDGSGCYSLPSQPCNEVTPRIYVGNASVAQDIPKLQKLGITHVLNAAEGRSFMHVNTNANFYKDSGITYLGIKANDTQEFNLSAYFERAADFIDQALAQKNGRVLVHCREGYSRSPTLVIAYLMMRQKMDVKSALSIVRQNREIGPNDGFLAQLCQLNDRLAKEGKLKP
Vc quorum ag-1 = quorum light induction in luxS cqsA deficient V. cholerae | V. cholerae BH1578 lux reporter, luminescence, 6 h | activation, % at 18.7 µM | 350,000 compounds, 0.16% hits | AID 588436; in the data active = activation mostly above about 9.7%, no sharp cut-off
TcdB GH inh = TcdB glycohydrolase inhibition. P18177. TcdB glycohydrolase enzymatic assay, plate reader. inhibition, % at 9.99 µM. 350,000 compounds, 0.24% hits. AID 652162; in the data active = inhibition above about 10%
PfHsp40 rescue = rescue of PfHsp40-mediated yeast toxicity | S. cerevisiae expressing PfHsp40, growth rescue, ATP luminescence | growth rescue, % at 12.5 µM | 340,000 compounds, 0.68% hits; in the data active = growth rescue above about 28%, passing the limit was not always enough;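 also: yeast W303a lacking pdr1 and pdr3 grown in galactose medium; growth measured after three days at 30 °C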
Y pestis TopoI = Y. pestis Topo-I inhibition via cleavage products | Y. pestis Topo-I cleavage product accumulation, plate reader | activity, % at 10 µM | 360,000 compounds, 0.064% hits; in the data active = activity above about 50%, passing the limit was not always enough
Vc quorum ag-2 = inducers of V. cholerae quorum light production without autoinducers; activation, % at 50 µM; shares compounds with Vc quorum ag-1; V. cholerae BH1578 lux reporter, luminescence, 6 h; AID 602243; 620 tested, under 10 active; call rule not given here
* = called active by the depositor; i = inactive; . = no result shown; + = active, no number. Only some compounds are listed: those with a hit (about 1.2% of all), similar ones and a draw of the others.

SMILES | Mtb BioA inh | VHR inh abs | Vc quorum ag-1 | TcdB GH inh | PfHsp40 rescue | Y pestis TopoI | Vc quorum ag-2
COc1ccc2[nH]c(=O)c(CN(C(=O)c3cccnc3)c3ccc(C)cc3)cc2c1 | -1 | 15 | 18 | . | 0 | 9 | 0
O=C(O)C1C2CCC(C2)C1C(=O)Nc1cc(F)ccc1F (stereo not drawn) | 0 | 12 | 17* | . | 0 | 4 | 0
CC(=O)Nc1ccc(S(=O)(=O)NCCC(=O)Nc2cc(C)ccn2)cc1 | . | . | -2 | 1 | 1 | -11 | .
CN1CC(=O)N(CC(=O)Nc2ccc3c(c2)CCC3)C1=O | -1 | 18 | 36* | 8 | -2 | -10 | 0
COCCCNC(=O)C1CCCN(S(=O)(=O)c2ccc(C)cc2)C1 (stereo not drawn) | -5 | 0 | -5 | . | 0 | -4 | .
Cc1noc(C)c1COc1ccc(C(=O)NCC(c2c(F)cccc2Cl)N(C)C)cc1 (stereo not drawn) | 3 | . | 19 | 3 | -1 | 1 | 0
O=C(COc1ccccc1[N+](=O)[O-])Nc1ccc(Br)cc1 | 0 | -13 | 1 | 1 | 1 | 0 | .
O=S(=O)(O)C(c1ccccc1)C1(O)CCCCC1 (stereo not drawn) | 3 | . | i | -4 | -1 | -2 | .
Cc1ccc(OCCCC(=O)N(C)CC(=O)Nc2ccccc2Cl)cc1 | 0 | . | 12 | 1 | 0 | 32 | 0
O=C(C(=O)N1CCc2ccccc2C1)c1cn(CC(=O)N2CCCCC2)c2ccccc12 | -2 | -1 | i | 0 | 0 | 8 | .
Cc1nc2nc(SCC(=O)NCCN3CCOCC3)nn2c(C)c1Cc1ccccc1 | . | 4 | i | . | 0 | 7 | .
CC(=O)Nc1ccc(S(=O)(=O)NCCC(=O)OCC(=O)c2cc(C)ccc2C)cc1 | 2 | . | 14 | 0 | -1 | 9 | 0
O=c1[nH]c2ccccc2n1Cc1ccc(Cl)cc1 | 1 | 27 | 17* | . | 0 | 6 | 1
COc1ccccc1NC(=O)COc1ccc2c(c1)OCO2 | -1 | 2 | 105* | -2 | -1 | -6 | 212
O=C1CC[C@@]23CCCN2C(=O)CCCC3C1 (stereo partly drawn) | -1 | . | 2 | 0 | 4 | -3 | .
CC(OC(=O)Cn1cnc2c1c(=O)n(C)c(=O)n2C)C(=O)c1ccccc1 (stereo not drawn) | -2 | . | 14 | 4 | 0 | 5 | 1
O=C(CC[C@H]1O[C@@H](n2cnc3c(NC(=O)c4ccccc4)ncnc32)[C@H](O)[C@@H]1O)NCc1cccs1 | 2 | . | . | 1 | . | . | .
CCCNC(=O)COC(=O)/C=C/c1ccc(C)o1 | . | 14 | + | 1 | -1 | 5 | i
CCCC(=O)NC1CCCc2c1cnn2-c1ccc(C)c(C)c1 (stereo not drawn) | 0 | 6 | 23 | 0 | -1 | 5 | 0
Cc1nn(CC(O)CN2c3ccccc3Sc3ccccc32)c(C)c1Br (stereo not drawn) | 0 | -11 | 25* | . | 1 | 1 | 0
O=C(c1ccc(Cl)cc1Cl)c1ncc(C(F)(F)F)cc1Cl | . | 8 | 0 | . | 0 | -1 | .
COc1ccc(C=O)cc1Cn1c(C)cc(C)c(C#N)c1=O | 0 | 8 | -1 | 1 | 1 | 2 | .
Cc1cc(Cl)ccc1OCC(=O)OCC(=O)NC1CCS(=O)(=O)C1 (stereo not drawn) | -1 | . | 14 | 1 | -1 | 0 | 0
Cc1ccc(Cc2c(-c3ccccc3)nc3cc(C)ccn23)cc1 | -1 | . | 0 | 1 | . | 36 | .
O=C(COC(=O)COc1ccc(Cl)cc1)NC1CCS(=O)(=O)C1 (stereo not drawn) | -2 | . | -1 | 0 | -1 | 1 | .
COC(=O)c1cc(COC(=O)c2ccc(OC)c(S(=O)(=O)N3CCCC3)c2)oc1C | 0 | 16 | 12 | . | 0 | 28 | 0
Cc1ccc(NC(=O)c2cc(-n3cnnc3)ccc2Cl)cc1 | 1 | -1 | -14 | . | 0 | 12 | .
CCOC(=O)c1sc2cc([N+](=O)[O-])cc(SCCO)c2c1N | . | -4 | 23* | 1 | -1 | 16 | 0
CC(=O)c1ccc(NC(=O)COc2ccccc2C(=O)Nc2ccccc2)cc1 | 3 | 22 | 140* | -1 | -2 | 2 | 0
C[C@H](CO)N1C[C@H](C)[C@H](CN(C)Cc2ccc(C(F)(F)F)cc2)OCCCC[C@H](C)Oc2ccc(N(C)C)cc2C1=O | -1 | . | . | -20 | . | . | .
